Here are results for four molecules from PubChem BioAssay (EPA / NIEHS).

Each structure is given as a SMILES string. Inconclusive results are not listed. Active and inactive are the calls of the source. How the source made its calls, unless noted: active means hit-call score of the fitted dose curve at least 0.9, where 1 is the maximum; inactive means score below 0.9.

For experiment [1], the target named is Paired box protein Pax-6 (Homo sapiens) (UniProt P26367). Kind of experiment: ATG_Pax6_CIS: Attagene CIS-FACTORIAL HepG2 Assay for human Paired Box 6 (PAX6) (AID 2282956). As to conditions: HepG2 CIS-FACTORIAL PAX6 reporter transcription, RNA readout; actives raise or lower the signal. The procedure, abridged: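 DMSO-referenced bidirectional fits of reporter mRNA fluorescence; HepG2 with transient cis-promoter MRTUs, 24 h post-dose, RT-PCR plus capillary electrophoresis detection.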
Chain of Paired box protein Pax-6 (Homo sapiens) (P26367 whole entry, looked up): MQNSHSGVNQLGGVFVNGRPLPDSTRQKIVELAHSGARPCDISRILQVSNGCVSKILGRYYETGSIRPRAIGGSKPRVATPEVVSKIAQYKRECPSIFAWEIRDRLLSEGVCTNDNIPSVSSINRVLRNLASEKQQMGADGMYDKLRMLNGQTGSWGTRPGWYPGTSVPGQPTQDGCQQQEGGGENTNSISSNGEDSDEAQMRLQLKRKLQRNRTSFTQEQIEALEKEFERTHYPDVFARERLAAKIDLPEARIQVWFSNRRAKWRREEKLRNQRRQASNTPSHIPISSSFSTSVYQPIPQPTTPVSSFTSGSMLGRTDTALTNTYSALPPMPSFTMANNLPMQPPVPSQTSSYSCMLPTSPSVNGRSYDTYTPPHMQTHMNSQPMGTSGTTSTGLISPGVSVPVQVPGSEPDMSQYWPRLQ

Experiment [2] is described as follows: ATG_PXRE_CIS: Attagene CIS-FACTORIAL HepG2 Assay for human Pregnane X Receptor Element (PXRE) (AID 2282957). The conditions noted are these: HepG2 Attagene CIS-FACTORIAL PXRE reporter, mRNA; actives raise or lower the signal. The procedure, abridged: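 Bidirectional activity, baselined to DMSO, derived from reporter mRNA fluorescence (RT-PCR plus capillary electrophoresis) in HepG2 cells bearing cis-promoter reporter units, 24 h exposure.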

A short description of experiment [3]: ATG_PPRE_CIS: Attagene CIS-FACTORIAL HepG2 Assay for human Peroxisome Proliferator-activated Response Element (PPRE) (AID 2282958). As to conditions: HepG2 PPRE cis-element reporter, Attagene transcription factor profiling; actives raise or lower the signal. The procedure, abridged:
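Read-out: fluorescent reporter mRNA fragments resolved by capillary electrophoresis after RT-PCR. HepG2 cells carried transiently transfected PPRE-driven cis reporter constructs and were dosed for 24 h; gain or loss of signal fitted relative to DMSO.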

A short description of experiment [4]: ATG_RORE_CIS: Attagene CIS-FACTORIAL HepG2 Assay for human RAR-related Orphan Receptor Element (RORE) (AID 2282959). The conditions noted are these: HepG2 Attagene cis-factorial RORE reporter, mRNA; actives raise or lower the signal. The procedure, abridged:
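Readout: fluorescent reporter mRNA by RT-PCR plus capillary electrophoresis, 24 h after dosing transfected HepG2 cells. Endogenous transcription factor activity on a cis promoter element is measured. Gain or loss of signal fitted against DMSO.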

Experiment [5] is described as follows: ATG_Sox_CIS: Attagene CIS-FACTORIAL HepG2 Assay for human SRY-box transcription factor (SOX) (AID 2282960). The conditions noted are these: HepG2 Attagene cis-factorial SOX reporter, mRNA; actives raise or lower the signal. The procedure, abridged:
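Read-out: fluorescent RT-PCR products of SOX1-linked reporter transcripts resolved by capillary electrophoresis, fitted bidirectionally against DMSO. Transiently transfected HepG2 cells, 24 h after chemical exposure, endogenous transcription factor activity.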

Experiment [6] concerns the target Transcription factor Sp1 (Homo sapiens) (UniProt P08047). Nature of the experiment: ATG_Sp1_CIS: Attagene CIS-FACTORIAL HepG2 Assay for human Specificity Protein 1 (Sp1) (AID 2282961). As to conditions: HepG2 Sp1 cis-reporter transcription, actives raise or lower the signal. The procedure, abridged:
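Read-out: fluorescence of 6-FAM-labeled, HpaI-digested RT-PCR products separated by capillary electrophoresis. HepG2 cells carried transfected cis-element reporter units and were exposed to chemicals for 24 h; gain or loss of signal fitted relative to DMSO.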

Experiment [7] in a line: ATG_SREBP_CIS: Attagene CIS-FACTORIAL HepG2 Assay for human Sterol Regulatory Element Binding (SREBP) (AID 2282962). The conditions noted are these: HepG2 Attagene cis-factorial SREBP reporter, mRNA; actives raise or lower the signal. The procedure, abridged: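 In this cis-format assay, HepG2 liver cells express reporters controlled by promoter elements responsive to native transcription factors. Exposure lasts 24 h; reporter mRNA fluorescence from capillary electrophoresis gives the signal, fitted bidirectionally against DMSO.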

In experiment [8] the target is Signal transducer and activator of transcription 3 (Homo sapiens) (UniProt P40763). Kind of experiment: ATG_STAT3_CIS: Attagene CIS-FACTORIAL HepG2 Assay for human Signal Transducer and Activator of Transcription 3 (STAT3) (AID 2282963). As to conditions: HepG2, Attagene cis-factorial STAT3 reporter transcription; actives raise or lower the signal. The procedure, abridged: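 HepG2, MRTU-transfected, 24 h dosing. RNA → RT → PCR → FAM label → HpaI → CE. Bidirectional fit vs DMSO.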
Chain of Signal transducer and activator of transcription 3 (Homo sapiens) (P40763 whole entry, looked up): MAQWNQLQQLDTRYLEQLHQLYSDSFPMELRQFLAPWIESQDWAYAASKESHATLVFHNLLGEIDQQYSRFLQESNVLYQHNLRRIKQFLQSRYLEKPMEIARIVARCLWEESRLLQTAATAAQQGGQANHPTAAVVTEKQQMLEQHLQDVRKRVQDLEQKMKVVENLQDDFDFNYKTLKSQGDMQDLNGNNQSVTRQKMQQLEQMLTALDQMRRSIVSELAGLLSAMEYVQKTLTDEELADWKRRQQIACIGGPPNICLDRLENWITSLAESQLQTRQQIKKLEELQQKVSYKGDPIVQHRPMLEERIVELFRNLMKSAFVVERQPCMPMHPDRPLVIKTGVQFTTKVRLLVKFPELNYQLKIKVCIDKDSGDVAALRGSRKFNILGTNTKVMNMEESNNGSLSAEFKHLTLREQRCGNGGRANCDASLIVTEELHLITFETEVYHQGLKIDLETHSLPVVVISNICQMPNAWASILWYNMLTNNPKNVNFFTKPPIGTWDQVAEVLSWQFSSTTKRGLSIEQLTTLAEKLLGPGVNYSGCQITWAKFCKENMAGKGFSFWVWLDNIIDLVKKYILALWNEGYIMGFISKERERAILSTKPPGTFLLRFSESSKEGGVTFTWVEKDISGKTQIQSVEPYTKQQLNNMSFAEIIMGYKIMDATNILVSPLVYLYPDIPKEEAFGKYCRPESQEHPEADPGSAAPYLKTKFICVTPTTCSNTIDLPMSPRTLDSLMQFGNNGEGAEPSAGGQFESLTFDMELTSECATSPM

Experiment [9] is described as follows: ATG_TA_CIS: Attagene CIS-FACTORIAL HepG2 Assay for human TA Basal Promoter (AID 2282964). The conditions noted are these: HepG2 Attagene CIS-factorial TA basal promoter reporter; actives raise or lower the signal. The procedure, abridged:
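HepG2 cells transiently transfected with multiplexed cis-promoter reporter units, dosed 24 h. Reporter mRNA measured by RT-PCR, 6-FAM labelling, HpaI digestion and capillary electrophoresis; bidirectional fit versus DMSO baseline, serving as background control.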

A short description of experiment [10]: ATG_TCF_b_cat_CIS: Attagene CIS-FACTORIAL HepG2 Assay for human T-Cell-Factor with beta-catenin (TCF/b-cat) (AID 2282965). The conditions noted are these: HepG2 TCF/beta-catenin cis-reporter transcription, actives raise or lower the signal. The procedure, abridged: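 HepG2 cells transiently transfected with multiple cis-promoter-regulated reporter transcription units, so endogenous transcription factor activity is measured. Reporter mRNA read 24 hours after dosing by RT-PCR, fluorescent labelling and capillary electrophoresis; bidirectional fitting against DMSO.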

The nature of experiment [11]: ATG_TAL_CIS: Attagene CIS-FACTORIAL HepG2 Assay for human TAL Basal Promoter (AID 2282966).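 Further: background control endpoint measuring basal TAL promoter reporter mRNA not a specific factor.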 The conditions noted are these: HepG2 Attagene cis-factorial TAL promoter reporter; actives raise or lower the signal. The procedure, abridged: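 Human hepatoma HepG2 cells, transfected with promoter-regulated reporter units, were treated 24 h. Reporter transcript levels, measured through RT-PCR and capillary electrophoresis, were fitted for gain or loss relative to DMSO.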

Experiment [12] is described as follows: ATG_TGFb_CIS: Attagene CIS-FACTORIAL HepG2 Assay for human Transforming Growth Factor (TGF) (AID 2282967). As to conditions: HepG2 Attagene CIS TGFb reporter, mRNA transcription; actives raise or lower the signal. The procedure, abridged:
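HepG2 cells transiently transfected with cis-promoter-driven multiplexed reporter units; 24 h compound exposure. Reporter mRNA measured by RT-PCR, 6-FAM labeling, HpaI digestion and capillary electrophoresis; bidirectional fit versus DMSO baseline.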

For experiment [13], the target named is Estrogen receptor (Homo sapiens) (UniProt P03372). Kind of experiment: ATG_ERa_TRANS: Attagene TRANS-FACTORIAL HepG2 Assay for human Estrogen Receptor alpha (ERa) (AID 2282970; active means hit-call score of the fitted dose curve at least 0.9, where 1 is the maximum). The conditions noted are these: HepG2 Attagene TRANS ERa GAL4 reporter, mRNA. The procedure, abridged: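 Signal derives from fluorescence of labelled reporter PCR fragments separated by capillary electrophoresis. HepG2 cells transiently carrying multiple GAL4-UAS reporter units were treated 24 hours, and induction above DMSO baseline was fitted as activity.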
Chain of Estrogen receptor (Homo sapiens) (P03372 whole entry, looked up, the tested form may be a part): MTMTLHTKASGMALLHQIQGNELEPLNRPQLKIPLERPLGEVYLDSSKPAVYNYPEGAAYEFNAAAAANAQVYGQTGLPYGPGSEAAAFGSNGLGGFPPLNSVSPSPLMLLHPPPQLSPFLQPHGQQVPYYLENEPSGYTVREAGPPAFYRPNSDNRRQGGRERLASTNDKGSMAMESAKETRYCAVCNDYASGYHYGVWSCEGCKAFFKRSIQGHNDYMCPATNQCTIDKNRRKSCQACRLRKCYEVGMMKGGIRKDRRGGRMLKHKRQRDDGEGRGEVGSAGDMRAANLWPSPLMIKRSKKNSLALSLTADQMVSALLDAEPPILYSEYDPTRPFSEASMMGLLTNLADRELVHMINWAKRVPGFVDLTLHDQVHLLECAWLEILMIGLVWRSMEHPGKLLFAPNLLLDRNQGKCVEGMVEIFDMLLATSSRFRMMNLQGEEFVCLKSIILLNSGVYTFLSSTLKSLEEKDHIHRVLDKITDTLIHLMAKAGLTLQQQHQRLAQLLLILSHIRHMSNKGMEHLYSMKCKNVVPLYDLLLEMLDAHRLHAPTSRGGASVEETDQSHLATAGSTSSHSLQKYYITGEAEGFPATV

Experiment [14] has as its target X-box-binding protein 1 (Homo sapiens) (UniProt P17861). Kind of experiment: ATG_Xbp1_CIS: Attagene CIS-FACTORIAL HepG2 Assay for human X-box Binding Protein 1 (XBP1) (AID 2282972). As to conditions: HepG2 XBP1 cis-element reporter, Attagene multiplex; actives raise or lower the signal. The procedure, abridged:
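Changes in reporter transcript abundance, read by RT-PCR and capillary electrophoresis, reflect endogenous transcription factor activity. Transfected HepG2 cells received compound for 24 hours; DMSO defined baseline for bidirectional analysis.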

A short description of experiment [15]: ATG_M_19_TRANS: Attagene TRANS-FACTORIAL HepG2 Assay for M19 Transcription Factor (Internal Marker) (AID 2282974; active means hit-call score of the fitted dose curve at least 0.9, where 1 is the maximum). As to conditions: HepG2 Attagene TRANS-FACTORIAL M19 internal marker reporter. The procedure, abridged:
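24 h chemical exposure of transiently transfected HepG2 (MRTU library). RNA → oligo(dT) RT → PCR → 6-FAM labelling → HpaI cut → CE fluorescence. Positive-direction fit vs DMSO baseline; background internal-marker readout.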

A short description of experiment [16]: ATG_GAL4_TRANS: Attagene TRANS-FACTORIAL HepG2 Assay for GAL4 (Internal Marker) (AID 2282976; active means hit-call score of the fitted dose curve at least 0.9, where 1 is the maximum). The conditions noted are these: HepG2 Attagene TRANS GAL4 internal marker reporter. The procedure, abridged: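 Liver HepG2 line bearing multiplexed GAL4-UAS reporter constructs; 24 h chemical treatment. Transcripts were quantified as fluorescent fragments on capillary electrophoresis after RT-PCR and HpaI cut, with activity fitted upward from DMSO.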

Experiment [17] in a line: ATG_VDRE_CIS: Attagene CIS-FACTORIAL HepG2 Assay for human Vitamin D Receptor Element (VDRE) (AID 2282968). As to conditions: HepG2 VDRE cis-reporter transcription, actives raise or lower the signal. The procedure, abridged: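 Steps: transfect HepG2 with multiple reporter transcription units; dose chemicals 24 h; isolate RNA; RT-PCR; label with 6-FAM primer extension; HpaI digest; capillary electrophoresis. Curves fitted both directions against DMSO.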

Experiment [18] addresses Nuclear receptor subfamily 1 group I member 3 (Homo sapiens) (UniProt Q14994). Nature of the experiment: ATG_CAR_TRANS: Attagene TRANS-FACTORIAL HepG2 Assay for human Constitutive Androstane Receptor (CAR) (AID 2282969; active means hit-call score of the fitted dose curve at least 0.9, where 1 is the maximum;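 further: activators raise reporter mRNA above DMSO so AC50 marks induction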). As to conditions: HepG2 Attagene TRANS-FACTORIAL CAR reporter. The procedure, abridged:
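Steps: transient transfection of HepG2 with multiple GAL4-UAS reporter units; 24 h compound incubation; RNA isolation, RT-PCR, 6-FAM primer extension, HpaI digest; capillary electrophoresis. Gain-of-signal relative to DMSO negative control.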

Experiment [19] addresses Steroid hormone receptor ERR1 (Homo sapiens) (UniProt P11474). Kind of experiment: ATG_ERRa_TRANS: Attagene TRANS-FACTORIAL HepG2 Assay for human Estrogen-Related Receptor alpha (ERRa) (AID 2282971; active means hit-call score of the fitted dose curve at least 0.9, where 1 is the maximum). The conditions noted are these: HepG2 Attagene TRANS reporter, ERRa transactivation. The procedure, abridged:
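Signal gain relative to DMSO for an ERRa-Gal4 chimeric receptor, read as reporter mRNA by RT-PCR/capillary electrophoresis. Human HepG2 liver cells, transient multiplex reporter transfection, 24 h chemical exposure.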

Chain of Transcription factor Sp1 (Homo sapiens) (P08047 whole entry, looked up): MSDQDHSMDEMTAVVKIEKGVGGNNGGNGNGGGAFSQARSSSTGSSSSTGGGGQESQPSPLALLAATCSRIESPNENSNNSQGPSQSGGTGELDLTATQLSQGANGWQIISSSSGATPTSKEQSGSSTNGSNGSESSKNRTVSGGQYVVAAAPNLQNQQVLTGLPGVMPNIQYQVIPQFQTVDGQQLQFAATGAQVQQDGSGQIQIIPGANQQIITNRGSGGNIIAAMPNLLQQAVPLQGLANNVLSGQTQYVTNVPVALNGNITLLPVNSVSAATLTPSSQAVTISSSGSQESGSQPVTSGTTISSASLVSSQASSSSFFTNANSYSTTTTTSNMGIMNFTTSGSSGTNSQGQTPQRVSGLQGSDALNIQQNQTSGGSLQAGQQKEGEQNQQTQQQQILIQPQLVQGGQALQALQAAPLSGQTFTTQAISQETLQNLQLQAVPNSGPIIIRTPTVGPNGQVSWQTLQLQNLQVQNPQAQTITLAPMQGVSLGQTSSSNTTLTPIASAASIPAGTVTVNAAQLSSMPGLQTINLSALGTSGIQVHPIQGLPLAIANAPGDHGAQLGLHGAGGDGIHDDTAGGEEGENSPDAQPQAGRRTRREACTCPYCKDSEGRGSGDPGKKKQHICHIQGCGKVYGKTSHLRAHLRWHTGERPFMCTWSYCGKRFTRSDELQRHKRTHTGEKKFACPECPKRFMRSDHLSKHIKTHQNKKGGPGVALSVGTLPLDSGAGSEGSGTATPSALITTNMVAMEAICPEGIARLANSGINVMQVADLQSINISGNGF
Chain of X-box-binding protein 1 (Homo sapiens) (P17861 whole entry, looked up): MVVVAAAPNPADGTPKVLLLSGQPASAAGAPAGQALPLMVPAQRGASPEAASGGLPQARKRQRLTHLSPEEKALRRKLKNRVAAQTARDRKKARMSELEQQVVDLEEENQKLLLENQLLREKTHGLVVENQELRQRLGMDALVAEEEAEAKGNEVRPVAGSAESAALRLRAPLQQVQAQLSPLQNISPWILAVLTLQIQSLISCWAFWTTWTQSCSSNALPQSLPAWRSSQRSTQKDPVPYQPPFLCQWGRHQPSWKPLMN
Chain of Nuclear receptor subfamily 1 group I member 3 (Homo sapiens) (Q14994 whole entry, looked up, the tested form may be a part): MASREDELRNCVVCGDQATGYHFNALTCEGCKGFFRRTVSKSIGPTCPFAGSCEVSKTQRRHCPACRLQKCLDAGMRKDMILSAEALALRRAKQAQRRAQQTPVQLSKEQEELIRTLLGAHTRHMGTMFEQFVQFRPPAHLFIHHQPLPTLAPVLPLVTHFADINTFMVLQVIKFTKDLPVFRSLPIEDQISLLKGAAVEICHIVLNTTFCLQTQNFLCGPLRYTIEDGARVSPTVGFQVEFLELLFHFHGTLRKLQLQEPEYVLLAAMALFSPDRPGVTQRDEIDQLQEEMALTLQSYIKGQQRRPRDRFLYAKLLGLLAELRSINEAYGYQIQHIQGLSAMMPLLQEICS
Chain of Steroid hormone receptor ERR1 (Homo sapiens) (P11474 whole entry, looked up, the tested form may be a part): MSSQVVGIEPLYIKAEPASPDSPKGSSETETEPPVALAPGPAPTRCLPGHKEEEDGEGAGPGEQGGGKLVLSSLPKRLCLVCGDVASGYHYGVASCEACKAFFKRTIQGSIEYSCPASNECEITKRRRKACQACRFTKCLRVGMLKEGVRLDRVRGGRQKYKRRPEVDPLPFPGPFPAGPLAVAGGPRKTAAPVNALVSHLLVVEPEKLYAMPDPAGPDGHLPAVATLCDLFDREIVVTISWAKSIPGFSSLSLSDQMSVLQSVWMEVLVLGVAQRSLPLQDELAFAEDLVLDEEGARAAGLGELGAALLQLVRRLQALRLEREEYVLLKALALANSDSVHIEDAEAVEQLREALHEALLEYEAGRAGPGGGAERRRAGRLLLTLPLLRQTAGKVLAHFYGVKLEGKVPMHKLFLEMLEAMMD

For the molecule `CCCc1ccc(OC)cc1`, the result in experiment [1], in experiment [2], in experiment [3], in [4], in [5] and in experiment [6] was inactive. The outcome in experiment [7], in [8], in experiment [9], in [10], in experiment [11] and in [12] was inactive. For the same molecule, the call in [13], in [14], in experiment [15] and in experiment [16] was inactive.
With `CCOc1nc(F)cc2nc(S(=O)(=O)Nc3c(Cl)cccc3C(=O)OC)nn12`, the call in experiment [1], in experiment [3], in experiment [4], in experiment [5], in [6] and in experiment [7] was inactive. The result in experiment [8], in experiment [9], in experiment [10], in experiment [11], in experiment [12] and in experiment [14] was inactive. For the same molecule, the molecule was called inactive in [16]. Besides, the AC50 in experiment [2] is 7.46 µM (active); in experiment [17] it was 16.6 µM (active).
Consider `CCC(C)C=O` (configuration not stated), for which the molecule was called inactive in experiment [1], in experiment [2], in [3], in experiment [4], in experiment [5] and in experiment [6]. Moreover, the molecule was classed as inactive in experiment [7], in [8], in experiment [9], in experiment [10], in experiment [11] and in experiment [17]. In addition, the molecule was called inactive in [14] and in experiment [15].
For `CCCCCCCOC(=O)CCC`, the molecule was classed as inactive in [1], in experiment [3], in experiment [4], in [5], in experiment [6] and in [7]. Further, the result in [8], in experiment [9], in [10], in [12], in experiment [17] and in [18] was inactive. Further, the result in experiment [13], in experiment [19], in experiment [14] and in experiment [16] was inactive. The AC50 in experiment [2] was 48 µM (active).

Broadly, the AC50 is the concentration at which the activity in the assay is half-maximal.
